Screening results as filed in PubChem BioAssay.
Hits are enriched below; roughly 10% of the tested compounds scored in any of these assays.
HP1b chromo inh: HP1-beta chromodomain-methylated histone interaction inhibition | 390,000 compounds, 0.56% hits | Potency, µM (highest dose often 114 µM), hits mostly inhibitors | P83916 | AlphaScreen HP1-beta / biotin-H3K9me3 peptide binding | AID 540317; also: nearly all actives have a fitted effect of over 70% in size
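Compound inhibition of the preformed complex between 50 nM HP1-beta and 50 nM biotinylated H3K9me3 peptide was read by AlphaScreen. Buffer was PBS pH 7.4 with 0.01% Tween-20. Incubations ran 30 min at room temperature, with 10 ug/mL donor/acceptor beads.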
BAZ2B inh: inhibitors of human BAZ2B bromodomain; Potency, µM (series often up to 114 µM), actives largely listed as inhibitors; AlphaScreen BAZ2B-H3K14Ac peptide displacement; 360,000 compounds, 4.4% hits; AID 504333; also: nearly all actives have a fitted effect of over 60% in size
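BAZ2B 50 nM plus b-H3(5-23)K14Ac 50 nM, PBS pH 7.4/0.01% Tween-20, 30 min RT; compound added (max 110 uM), 30 min RT; streptavidin donor/Ni-chelate acceptor beads 10 ug/mL final, 20 min dark; AlphaScreen read.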
G9a inh: blocks human histone lysine methyltransferase G9a. Q96KQ7. G9a H3K9 monomethylation, AlphaScreen, 2 h. Potency, µM (doses to about 102 µM), actives largely listed as inhibitors. 350,000 compounds, 8.8% hits; also: nearly all actives have a fitted effect of over 75% in size
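Quantitative HTS format: methyltransferase activity on a biotin-tagged H3K9 peptide is measured by AlphaScreen, using a rabbit anti-monomethyl-H3K9 antibody with streptavidin donor and anti-IgG acceptor beads. Final levels are 20 nM enzyme, 500 nM peptide, 20 uM SAM; 2 h RT.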
JMJD2A Tudor: JMJD2A Tudor domain (human) inhibition; O75164; AlphaScreen JMJD2A-Tudor / H3K4me3 peptide binding; Potency, µM (top dose mostly 114 µM), most hits filed as inhibitors; 390,000 compounds, 4.4% hits; also: nearly all actives have a fitted effect of over 50% in size
Target sequence (O75164 whole entry, looked up, the tested form may be a part): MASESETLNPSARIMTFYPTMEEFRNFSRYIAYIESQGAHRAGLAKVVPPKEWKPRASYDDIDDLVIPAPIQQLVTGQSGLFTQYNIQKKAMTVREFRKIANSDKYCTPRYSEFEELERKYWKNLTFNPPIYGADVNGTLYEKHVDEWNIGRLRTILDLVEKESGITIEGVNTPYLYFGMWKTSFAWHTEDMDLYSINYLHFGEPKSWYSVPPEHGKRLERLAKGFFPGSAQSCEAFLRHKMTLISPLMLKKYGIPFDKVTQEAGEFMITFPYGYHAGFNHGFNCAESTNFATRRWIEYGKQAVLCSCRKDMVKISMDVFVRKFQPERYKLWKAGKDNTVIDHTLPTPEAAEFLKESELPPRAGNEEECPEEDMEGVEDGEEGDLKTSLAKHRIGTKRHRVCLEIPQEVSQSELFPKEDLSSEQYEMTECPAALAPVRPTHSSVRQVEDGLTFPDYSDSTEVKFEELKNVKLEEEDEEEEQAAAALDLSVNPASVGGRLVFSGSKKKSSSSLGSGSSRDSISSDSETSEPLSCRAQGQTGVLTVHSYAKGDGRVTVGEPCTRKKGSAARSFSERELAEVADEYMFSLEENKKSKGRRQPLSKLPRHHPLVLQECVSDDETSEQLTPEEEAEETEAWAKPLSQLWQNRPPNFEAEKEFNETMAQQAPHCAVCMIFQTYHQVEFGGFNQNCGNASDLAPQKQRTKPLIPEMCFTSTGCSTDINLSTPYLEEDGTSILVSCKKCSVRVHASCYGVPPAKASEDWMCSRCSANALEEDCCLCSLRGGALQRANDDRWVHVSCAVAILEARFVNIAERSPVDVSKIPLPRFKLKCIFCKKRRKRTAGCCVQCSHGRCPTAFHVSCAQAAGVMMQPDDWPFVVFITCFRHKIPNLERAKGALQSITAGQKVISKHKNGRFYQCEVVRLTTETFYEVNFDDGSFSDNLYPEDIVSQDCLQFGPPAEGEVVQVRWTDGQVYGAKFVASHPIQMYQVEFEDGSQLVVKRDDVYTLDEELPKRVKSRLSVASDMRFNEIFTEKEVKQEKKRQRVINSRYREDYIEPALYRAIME
L3MBTL1 inh: L3MBTL1 (human) inhibition; Q9Y468; 230,000 compounds, 0.66% hits; Potency, µM (doses to about 57.1 µM), actives largely listed as inhibitors; AlphaScreen L3MBTL1–H3K9me1 peptide binding; also: nearly all actives have a fitted effect of over 60% in size
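AlphaScreen assay: L3MBTL1 (50 nM final) was preincubated 30 min at room temperature with biotinylated H3(1-15)K9me1 peptide (75 nM final), then 30 min with library compounds; streptavidin donor and nickel chelate acceptor beads (10 ug/mL final) added, 30 min dark.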
GLS inh: inhibitors of human glutaminase (GLS) | O94925 | GLS enzymatic activity, qHTS titration | Potency, µM (doses to about 45.5 µM), actives largely listed as inhibitors | 410,000 compounds, 0.21% hits
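Human kidney-isoform GLS in 45 mM KH2PO4 pH 8.2, 0.02% Tween-20, with compound, started with 1mM L-Glutamine (added stock). Glutamate oxidase/HRP/Amplex red coupled fluorescence read at start and after 30 min at RT.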
Hits are given with their value; . = inactive; ? = inconclusive; / = not tested or not shown; [ ] = dose if it differs, or a comment. Calls follow the shape of the dose curve; as a rule, active = well fitted curve in the direction sought with a large enough effect; inconclusive = small, poorly fitted or top-dose-only effect, or another doubt; inactive = no such curve, though single readings can be large; an effect the other way counts as inactive or inconclusive.

SMILES	HP1b chromo inh	BAZ2B inh	G9a inh	JMJD2A Tudor	L3MBTL1 inh	GLS inh
CC1(C)CC(=O)C2=C(C1)NC1=C(C(=O)c3ccccc31)C2c1ccc(Cl)cc1 (stereo not given)	?	11µM	?	16µM	?	.
COc1cc(C(c2sc3nc(C)nn3c2O)N2CCc3ccccc3C2)cc(OC)c1OC (stereo not given)	.	.	22µM	.	.	.
N#C/C(=C\Nc1ccc2cn[nH]c2c1)c1nc(-c2ccccc2)cs1	.	/	71µM	.	/	.
CCOc1ccc(C(=O)CC(NCc2cccs2)C(=O)O)cc1 (stereo not given)	.	.	25µM	89µM	.	.
CC(=O)c1ccc(C2CC34CNS(=O)(=O)C3CC2O4)cc1 (stereo not given)	.	/	/	79.4µM	/	/
Cc1cc(NC(=O)CN2CCc3ccccc3C2)nc2c1c(=O)oc1ccccc12	.	.	28µM	.	.	?
CCC(=O)NNC(=S)NC(=O)c1ccc(C)cc1	.	.	.[0.501 µM]	?	.	.
CCc1ccc(NC(=O)CN2C(=O)CC(c3ccccc3)Sc3ccccc32)cc1 (stereo not given)	.	.	.	.	/	.
COc1cccc(-c2csc(N3CCN(C(=O)Nc4ccc(Cl)cc4)CC3)n2)c1	.	.	?	.	.	.
COC(=O)c1ccc(C2C(C(=O)c3cc4ccccc4o3)=C(O)C(=O)N2c2cc(C)on2)cc1 (stereo not given)	.	.	45µM	?	/	.
Cc1c(C(=O)Nc2ccc(S(N)(=O)=O)cc2)oc2ccc(Cl)cc12	.	.	/	.	.	.
CC(=O)c1c(C)[nH]c(C(=O)Nc2nc(C)cs2)c1C	.	50µM	.	.	.	.
O=C(NC(=S)Nn1cnnc1)c1cccc(Br)c1	.	.	11µM	.	.	.
CCOc1ccccc1NC1=C(Cl)C(=O)N(Cc2ccccc2)C1=O	.	?	.[12.7 µM]	.[11.4 µM]	/	.
CCOC(=O)c1c(C)n(-c2ccc(OC)cc2)c2ccc(OC(=O)COc3ccccc3)cc12	.	.	.	.	/	.
CCOC(=O)C1CCN(Cc2c(O)c3ccccc3oc2=O)CC1	.	.	.	.	.	.
Cc1ccc(NC(=O)Nn2cnnc2)c(C)c1	.	.	.	.	/	.
CCOC(=O)N1CCN(C(=O)CN(c2cccc(Cl)c2)S(=O)(=O)c2ccccc2)CC1	.	.	.	.	/	.
Cc1c(C=O)c(Cl)n(C)c(=O)c1C#N	.	56µM	40µM	79µM	.	.
CN1CCN(CC#CCC(O)(c2ccccc2)c2ccccc2)CC1	.	.	71µM	.	.	.
Nc1cc(=O)[nH]c(SCC(=O)N2N=C(c3ccc(Cl)cc3)CC2c2ccco2)n1 (stereo not given)	.	?	?	.	.	.
COc1ccccc1N1CCN(/N=C\c2ccccc2)CC1	.	?	.[0.501 µM]	.	.[2.29 µM]	.
COC(=O)c1ccc(OCCCCN(C)Cc2ccccc2)cc1	?	56µM	10µM	32µM	.	.
OCC#CCSc1nnc(-c2ccc(Br)cc2)o1	.	.	.	.	.	.
CCCCCCCCCc1nc2sc3c(c2c(=O)n1NC(=O)c1ccc([N+](=O)[O-])cc1)CC(C)(C)OC3	.	.	?	?	.	.
SMILES	HP1b chromo inh	BAZ2B inh	G9a inh	JMJD2A Tudor	L3MBTL1 inh	GLS inh
CC(C)(CNc1ccc(C(F)(F)F)cc1[N+](=O)[O-])N1CCOCC1	.	?	71µM	?	/	.
COc1cc(F)c(S(=O)(=O)N2CCCN(S(=O)(=O)c3cccc(NC(C)=O)c3)CC2)c(F)c1	/	/	/	.	/	/
S=c1[nH]nc(CSCCOc2ccc(Cl)cc2Cl)o1	.	.	20µM	.	.	.
CCN1CCN(S(=O)(=O)c2ccc(Cl)c(C(=O)Nc3ccccc3N3CCCCC3)c2)CC1	.	.	40µM	?	.	.
Cc1ccc(S(=O)(=O)NNC(=O)c2cccs2)c(C)c1	.	.	.	.	.	.
Cc1ccc(N(C)C(=O)C2CCN(S(=O)(=O)c3c(C)noc3/C=C/c3c(C)cc(C)cc3C)CC2)cc1	.	.	.	.	/	.
Cc1ccc(Cl)cc1NC(=O)c1ccc2nc(CCc3ccccc3)oc2c1	.	.	.	.	/	.
CCN(Cc1ccccc1)S(=O)(=O)c1ccc(C(=O)Nc2nnc(C)o2)cc1	.	?	.	.	/	.
N#Cc1ccccc1S(=O)(=O)N1CCN(CC(O)c2ccccc2)CC1 (stereo not given)	45µM	50µM	16µM	2.2µM	.	.
CC1CCCCN1S(=O)(=O)c1ccc(C(=O)Nc2nnc(C3CC3)o2)cc1 (stereo not given)	.	50µM	.	.	/	.
O=C(NCc1ccc(Cl)cc1)c1ccc(NC(=O)N2CC3CCCN3c3ccccc32)cc1 (stereo not given)	.	.	10µM	.	/	.
COc1ccc(CCN(C)Cc2ccc(C(=O)Nc3ccccc3)cc2)cc1OC	.	.	/	.	/	.
CCOc1ccc(N(C)C(=O)C2CCN(S(=O)(=O)c3ccc4c(c3)CCCN4C(C)=O)CC2)cc1	.	.	.	.	/	.
CN(NC(=O)CN1C(=O)c2ccccc2C1=O)C1=NS(=O)(=O)c2ccccc21	.	.	79µM	.	.	.
O=S(=O)(c1cccc2nonc12)N1CCN(c2ccccc2F)CC1	.	.	/	.	.	.
CCOC(=O)c1c(C)c(-c2ccccc2)n(CC(=O)Nc2cccc(C)c2C)c1C	.	.	.	.	/	.
CC1Cc2cc(/C(O)=C3/C(=O)C(=O)N(CCN4CCOCC4)C3c3ccc(N(C)C)cc3)ccc2O1 (stereo not given)	.	.	?	.	/	.
CCCCC(=O)NC(c1ccccc1OC)c1ccc2cccnc2c1O (stereo not given)	.	?	.	.[11.4 µM]	/	.
COc1ccc(CCNC(=O)Cn2c(=O)nc(-c3ccccc3)c3ccccc32)cc1OC	.	.	.	.	/	.
O=C(CN1C(=O)C2(SCC(=O)N2c2ccccc2)c2ccccc21)Nc1ccccc1C(F)(F)F (stereo not given)	.	.	.	.	/	.
Cc1cc(NC(=O)CSc2cn(CCNC(=O)c3ccccc3)c3ccccc23)no1	8.9µM	.	?	22µM	/	8.9µM
O=C(CN1C(=O)c2ccccc2S1(=O)=O)Nc1cc(S(=O)(=O)N2CCOCC2)ccc1N1CCOCC1	.	/	/	.	/	/
O=[N+]([O-])c1ccc(N2CCCC2)cc1N1CCCC1	16µM	25µM	.[12.7 µM]	45µM	?	.
O=C(NCC12CC3CC(CC(C3)C1)C2)c1cc2nc(-c3ccc(F)cc3)cc(C(F)(F)F)n2n1	.	.	.	.	/	.
CN(C)c1ccc(CN(C(=O)COc2ccccc2)C2CCS(=O)(=O)C2)cc1 (stereo not given)	.	?	?	.	/	.
CCCC(C(=O)NC1CCCC1)N(C(=O)Cn1nnc(-c2ccc(C)o2)n1)C1CCCC1 (stereo not given)	.	.	11µM	.	.	.
COc1ccc(N=Nc2ccc3ccccc3c2)c(O)c1	3.16µM	5.62µM	10µM	10µM	?	.
Cc1ccc(C(=O)COC(=O)CN2C(=O)C3C4CCC(C4)C3C2=O)cc1[N+](=O)[O-] (stereo not given)	.	.	45µM	.	.	.
